# Legend:
# Experiment in all cases: DAPPL (digital affinity profiling via proximity ligation, sequencing); 10 mM Tris-HCl pH 7.5, 50 mM NaCl, 1 mM DTT, 4% glycerol, room temperature, 30 min; GST-TFs on glutathione beads, 16-mer random dsDNA library, 0.1% formaldehyde crosslink after washing; high values mean tight binding
# Conditions in all cases: protein: recombinant; tags: N-terminal GST; dsDNA, one strand shown
# FLI1 = molecular target: T1, FLI1 (Homo sapiens, UniProt Q01543 1-452)
# T1 sequence: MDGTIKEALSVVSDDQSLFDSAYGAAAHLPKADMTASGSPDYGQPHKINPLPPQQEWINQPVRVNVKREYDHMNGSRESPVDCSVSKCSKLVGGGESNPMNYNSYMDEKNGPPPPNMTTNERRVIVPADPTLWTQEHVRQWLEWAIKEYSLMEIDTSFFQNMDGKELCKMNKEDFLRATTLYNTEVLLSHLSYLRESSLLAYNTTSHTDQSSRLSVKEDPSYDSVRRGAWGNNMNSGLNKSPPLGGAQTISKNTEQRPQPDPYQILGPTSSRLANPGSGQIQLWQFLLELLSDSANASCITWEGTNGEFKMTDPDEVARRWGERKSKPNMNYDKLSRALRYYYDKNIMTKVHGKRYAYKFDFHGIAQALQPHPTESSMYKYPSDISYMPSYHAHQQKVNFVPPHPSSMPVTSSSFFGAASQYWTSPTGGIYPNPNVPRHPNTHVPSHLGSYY
# Procedure, shortened: (§1)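 GST fusions of human transcription factors were expressed in yeast and captured with glutathione beads. Once given DNA barcodes and pooled alongside a tag-only sample, they were incubated for 30 min at room temperature with 200 nmole of a random double-stranded 16-mer DNA library in Tris/NaCl/DTT/glycerol buffer, then washed, crosslinked (0.1% formaldehyde), proximity-ligated, PCR-amplified and sequenced on an Illumina NextSeq500. The binding signal of each hexamer is its read frequency for a factor divided by its frequency for the tag-only sample.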
# ELK1 = molecular target: T2, ELK1 (Homo sapiens, UniProt P19419 1-428)
# T2 sequence: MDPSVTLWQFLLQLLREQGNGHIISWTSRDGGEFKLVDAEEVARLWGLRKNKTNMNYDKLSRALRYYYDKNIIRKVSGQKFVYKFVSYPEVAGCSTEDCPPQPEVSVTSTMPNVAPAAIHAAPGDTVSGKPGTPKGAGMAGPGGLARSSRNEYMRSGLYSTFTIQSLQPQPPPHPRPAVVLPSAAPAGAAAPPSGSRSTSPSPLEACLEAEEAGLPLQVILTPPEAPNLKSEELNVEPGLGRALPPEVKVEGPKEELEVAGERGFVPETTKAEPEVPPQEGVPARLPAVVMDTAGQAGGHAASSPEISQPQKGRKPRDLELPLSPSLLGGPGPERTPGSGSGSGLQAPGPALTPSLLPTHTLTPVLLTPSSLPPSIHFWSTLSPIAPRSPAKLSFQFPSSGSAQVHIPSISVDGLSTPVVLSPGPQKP
# Procedure, shortened: as §1
# GABPA = molecular target: T3, GABPA (Homo sapiens, UniProt Q06546 1-454)
# T3 sequence: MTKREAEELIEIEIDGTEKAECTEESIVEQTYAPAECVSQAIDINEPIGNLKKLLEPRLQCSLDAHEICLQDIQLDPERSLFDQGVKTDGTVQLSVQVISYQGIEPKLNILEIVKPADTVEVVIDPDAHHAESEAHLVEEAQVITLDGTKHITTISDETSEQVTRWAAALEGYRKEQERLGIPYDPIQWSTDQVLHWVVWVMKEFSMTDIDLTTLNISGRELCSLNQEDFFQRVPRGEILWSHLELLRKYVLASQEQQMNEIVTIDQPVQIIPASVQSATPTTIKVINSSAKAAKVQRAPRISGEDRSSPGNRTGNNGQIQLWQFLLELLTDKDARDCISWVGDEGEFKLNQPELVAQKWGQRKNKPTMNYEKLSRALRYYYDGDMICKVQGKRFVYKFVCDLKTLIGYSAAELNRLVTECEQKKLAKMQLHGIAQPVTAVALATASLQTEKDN
# Procedure, shortened: as §1
# ERG = molecular target: T4, ERG (Homo sapiens, UniProt P11308 1-479)
# T4 sequence: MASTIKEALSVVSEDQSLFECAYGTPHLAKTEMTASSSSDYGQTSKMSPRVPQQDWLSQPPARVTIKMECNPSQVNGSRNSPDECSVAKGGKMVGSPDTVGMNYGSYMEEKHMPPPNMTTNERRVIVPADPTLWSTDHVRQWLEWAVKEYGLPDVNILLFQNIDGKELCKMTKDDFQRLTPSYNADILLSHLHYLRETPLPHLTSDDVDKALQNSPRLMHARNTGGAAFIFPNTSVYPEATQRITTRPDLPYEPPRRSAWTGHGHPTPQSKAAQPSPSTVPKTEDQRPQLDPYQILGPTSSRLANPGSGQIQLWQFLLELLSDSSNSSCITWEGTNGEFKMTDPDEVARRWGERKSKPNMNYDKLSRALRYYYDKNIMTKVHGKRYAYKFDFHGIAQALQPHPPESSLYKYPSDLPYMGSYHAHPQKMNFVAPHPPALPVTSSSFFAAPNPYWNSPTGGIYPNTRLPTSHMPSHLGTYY
# Procedure, shortened: as §1
# ELF1 = ELF1 (Homo sapiens, UniProt P32519 1-619)
# ELF1, sequence (P32519 whole entry): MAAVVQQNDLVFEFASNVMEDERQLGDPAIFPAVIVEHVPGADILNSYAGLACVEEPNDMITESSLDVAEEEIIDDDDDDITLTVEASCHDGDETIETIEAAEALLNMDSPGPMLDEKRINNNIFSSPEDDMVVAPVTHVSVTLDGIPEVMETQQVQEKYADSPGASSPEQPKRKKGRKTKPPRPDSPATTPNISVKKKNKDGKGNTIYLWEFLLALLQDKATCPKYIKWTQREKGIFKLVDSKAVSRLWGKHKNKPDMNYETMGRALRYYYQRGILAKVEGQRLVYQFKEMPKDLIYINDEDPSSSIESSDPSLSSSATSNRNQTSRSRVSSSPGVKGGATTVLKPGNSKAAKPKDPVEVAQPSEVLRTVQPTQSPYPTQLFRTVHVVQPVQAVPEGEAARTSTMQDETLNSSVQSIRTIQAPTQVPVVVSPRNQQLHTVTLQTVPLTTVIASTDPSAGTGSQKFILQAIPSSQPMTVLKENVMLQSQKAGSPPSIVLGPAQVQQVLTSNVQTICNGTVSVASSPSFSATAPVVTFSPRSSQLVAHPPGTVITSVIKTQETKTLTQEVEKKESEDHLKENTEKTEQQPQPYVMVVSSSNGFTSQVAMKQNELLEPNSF
# Procedure, shortened: as §1
# EHF = molecular target: T5, EHF (Homo sapiens, UniProt Q9NZC4 1-300)
# T5 sequence: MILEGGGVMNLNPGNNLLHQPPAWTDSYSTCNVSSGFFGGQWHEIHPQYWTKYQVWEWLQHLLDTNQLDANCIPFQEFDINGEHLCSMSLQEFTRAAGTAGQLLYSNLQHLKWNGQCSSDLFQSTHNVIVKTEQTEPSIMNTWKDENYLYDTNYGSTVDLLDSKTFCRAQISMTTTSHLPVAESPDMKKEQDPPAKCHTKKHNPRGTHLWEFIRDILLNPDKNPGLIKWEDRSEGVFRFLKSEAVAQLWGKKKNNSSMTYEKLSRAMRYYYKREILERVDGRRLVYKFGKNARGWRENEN
# Procedure, shortened: as §1
# SPI1 = SPI1 (Homo sapiens, UniProt P17947 1-270)
# Procedure, shortened: as §1
# SPIB = SPIB (Homo sapiens, UniProt Q01892 1-262)
# SPIB, sequence (Q01892 whole entry): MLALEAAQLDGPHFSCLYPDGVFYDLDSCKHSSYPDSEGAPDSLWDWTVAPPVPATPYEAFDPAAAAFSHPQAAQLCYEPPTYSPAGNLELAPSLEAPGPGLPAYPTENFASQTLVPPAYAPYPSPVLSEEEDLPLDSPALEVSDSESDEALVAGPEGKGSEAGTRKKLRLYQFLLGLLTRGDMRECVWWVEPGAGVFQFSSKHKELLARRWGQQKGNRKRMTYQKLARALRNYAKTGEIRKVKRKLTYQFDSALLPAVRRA
# Procedure, shortened: as §1
# ELK3 = molecular target: T6, ELK3 (Homo sapiens, UniProt P41970 1-407)
# T6 sequence: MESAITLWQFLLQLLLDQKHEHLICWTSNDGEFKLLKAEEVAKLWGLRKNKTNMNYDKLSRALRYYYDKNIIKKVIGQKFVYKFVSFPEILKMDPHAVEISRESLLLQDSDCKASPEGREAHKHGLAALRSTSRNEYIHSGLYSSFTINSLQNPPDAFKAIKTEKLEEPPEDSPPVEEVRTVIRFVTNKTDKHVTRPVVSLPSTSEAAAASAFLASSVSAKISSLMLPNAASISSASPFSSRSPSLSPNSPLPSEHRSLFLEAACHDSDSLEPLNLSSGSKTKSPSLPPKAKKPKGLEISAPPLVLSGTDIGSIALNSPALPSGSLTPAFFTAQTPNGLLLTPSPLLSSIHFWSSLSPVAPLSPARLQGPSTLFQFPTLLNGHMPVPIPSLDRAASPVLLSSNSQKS
# Procedure, shortened: as §1
sequence,measurement,setting,value
AATAAA,binding signal,FLI1,"1.2 fold enrichment (6-mer frequency, TF over GST control)"
same,binding signal,ELK1,"1.2 fold enrichment (6-mer frequency, TF over GST control)"
same,binding signal,GABPA,"1.27 fold enrichment (6-mer frequency, TF over GST control)"
same,binding signal,ERG,"1.21 fold enrichment (6-mer frequency, TF over GST control)"
same,binding signal,ELF1,"1.27 fold enrichment (6-mer frequency, TF over GST control)"
same,binding signal,EHF,"1.25 fold enrichment (6-mer frequency, TF over GST control)"
same,binding signal,SPI1,"1.32 fold enrichment (6-mer frequency, TF over GST control)"
same,binding signal,SPIB,"1.26 fold enrichment (6-mer frequency, TF over GST control)"
same,binding signal,ELK3,"1.27 fold enrichment (6-mer frequency, TF over GST control)"

# — paper PMC7862700, “An all-to-all approach to the identification of sequence-specific readers for epigenetic DNA modifications on cytosine”
